We go through three molecules from PubChem BioAssay (EPA / NIEHS).

Inconclusive results are not listed. Activity calls are given as the source filed them. Rule for the calls: active = hit-call score of the fitted dose curve at least 0.9, where 1 is the maximum; inconclusive = response in the unintended direction; inactive = score below 0.9.

Read-out in experiment [1]: organic anion transporter (SLCO1B1), SLCO1B1 (gene 10599)
The experiment can be described thus: CLD_SLCO1B1_48hr: CellzDirect (CLD) Gene Expression Assay for organic anion transporter (SLCO1B1) at 48 hours (AID 2283707). In a few lines: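 Primary human hepatocytes from two donor preparations dosed daily for two days with multiple concentrations, 0.2% DMSO vehicle. SLCO1B1 mRNA at 48 h by quantitative nuclease protection assay, chemiluminescence; gain-of-signal fitted versus DMSO.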

Read-out in experiment [2]: HMG-CoA synthase (HMGCS2), HMGCS2 (gene 3158)
The experiment can be described thus: CLD_HMGCS2_48hr: CellzDirect (CLD) Gene Expression Assay for HMG-CoA synthase (HMGCS2) at 48 hours (AID 2283711). In a few lines:
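Primary human hepatocytes from two donors dosed daily for two days, 0.2% DMSO vehicle. HMGCS2 mRNA measured 48 h after dosing by quantitative nuclease protection assay with chemiluminescent read-out; induction fitted relative to DMSO, cytotoxicity flagged by microscopy.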

For the molecule `CCC(C)(CC)c1cc(NC(=O)c2c(OC)cccc2OC)on1`, the molecule was classed as inactive in experiment [1].
As for `CCSC(=O)N(CC)C1CCCCC1`, the call in experiment [1] was inactive.
`CN(C)c1nc(=O)n(C2CCCCC2)c(=O)n1C`: in experiment [2], the call was inactive.
